Tgondii IFNg – blocks Toxoplasma gondii growth in the presence of IFN-gamma | Toxoplasma gondii growth in IFN-gamma-treated host cells; hits give low values | activity change, negative = inhibition, % (concentration not given with the values) | AID 1259416 | 3.8% of 69,000 active; in the data active means activity change below about -70%, passing the limit was not always enough;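 further: host cells are HeLa cells infected with Toxoplasma gondii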
* = called active by the depositor; i = inactive; ! = not active in a repeat. Many of the other results were omitted from the sample, so hits are more common in it than they were.

SMILES	Tgondii IFNg
COCC(=O)NCc1cc(=O)n2c(n1)CN(CC1CC1)CCC2	2
CSc1cccc(NC(=O)c2nc(Nc3ccccc3)c3ccccc3n2)c1	-5
COC(=O)c1ccc(Cl)cc1NC(=O)c1c(-c2c(F)cccc2Cl)noc1C	-19
CN1C[C@@H](NC(=O)c2cccc(F)c2)C[C@H]1C(=O)NCCCc1ccccc1	3
Cn1cc(N2CCC3(CCN(C(=O)c4ccncc4)C3)C2=O)cn1 (stereo not given)	9
CCCNC(=O)N1CC2(CCN(S(=O)(=O)c3ccccc3)CC2)c2c(n(C)c3cc(OC)ccc23)[C@H]1CO	-58
Cc1ccsc1CN(Cc1nccn1C)CC(C)O (stereo not given)	26
COc1ccc(C(=O)N2CCC(c3nc(C(=O)N4CCCC4)c(C)o3)CC2)cc1OC	41
COc1ccc(Cl)cc1S(=O)(=O)N1CCc2nc(-c3ccc(C)cc3)sc2C1	-63
Cc1sc2ncnc(Oc3ccc(OCc4ccccc4)cc3)c2c1C	-101*
Cc1nc(CCNC(=O)Cc2noc3ccccc23)nc2c1CCCC2	20
Cc1nc(-c2ccc(Cl)cc2)sc1-c1csc(-c2ccc(Cl)cc2)n1	-15
O=C(NCCc1csc(-c2cccc(F)c2)n1)c1ccccc1	-48
C[C@@H]1CCCCO[C@@H](CN(C)Cc2ccncc2)[C@@H](C)CN([C@@H](C)CO)C(=O)c2cc(NS(=O)(=O)c3ccc(Cl)cc3)ccc2O1	50
CCc1nc(OCC(=O)Nc2ccc(Br)cc2F)c2ccccc2n1	-4
CCOc1ccc(-c2noc(-c3c(O)c4ccccc4n(CC)c3=O)n2)cc1OC	20
OCCN1CCN(CCCN2c3ccccc3Sc3ccc(C(F)(F)F)cc32)CC1	-97*!
CC(C)C[C@@H](C(=O)N[C@H](C(=O)OC1CCCC1)c1ccccc1)[C@H](O)C(=O)NO	-85*
OC(c1cc(C(F)(F)F)nc2c(C(F)(F)F)cccc12)C1CCCCN1 (stereo not given)	-80*
O=C(Sc1ccc(Cl)cc1)c1ccc(-c2cccs2)s1	-104*
O=C(Nc1ccccc1-c1ccccc1)c1ccc2c(c1)[nH]c(=O)n2C1CCCC1	-92*
CN(C)CCOCC12CCCOC1CCN(C(=O)c1ccncc1)C2 (stereo not given)	4
O=C(O)CC1CCC2(CC1)CCN(C(=O)c1ccccc1F)CC2	1
COCc1[nH]n2c(=O)cc(C(C)n3ccnc3C(C)C)nc2c1-c1ccccc1 (stereo not given)	-6
CN(Cc1ccccc1)C1CCN(C(=O)c2ccoc2)C(C(=O)O)C1 (stereo not given)	2
SMILES	Tgondii IFNg
COCCN1C(=O)N(C2Cc3ccccc3C2)C(=O)C12CCN(Cc1ccc(-c3ccco3)cc1)CC2	-14
C[C@@H]1CN([C@@H](C)CO)S(=O)(=O)c2ccc(C#Cc3ccccc3F)cc2O[C@@H]1CN(C)C(=O)Cc1cccnc1	-8
FC(F)(F)c1ccnc(NCc2ccc3c(c2)OCO3)n1	51
CCOc1cccc(C2c3[nH]c4ccccc4c3CCN2C(=O)c2cc(OC)c(OC)c(OC)c2)c1 (stereo not given)	-52
CC(=O)Nc1ccc(C(=O)N(c2ccc(C)cc2)C2(C(=O)NCc3ccccc3)CCN(C(C)=O)CC2)cc1	80
CC(C)c1cc(C(=O)NCCn2ncc(-c3ccc(Cl)cc3)c2-c2nccn2C)on1	-12
c1ccc(-c2cn3nc(-c4ccccn4)c(-c4ccccn4)nc3n2)cc1	23
COc1ccc(-c2nc(Cn3nnc(C(=O)Nc4ccccc4OC)c3C)c(C)o2)c(OC)c1	145
CCN(CC)C(=O)CC1CC2(CCN(C(=O)c3ccco3)CC2)Oc2ccccc21 (stereo not given)	-8
COc1ccc2c3c([nH]c2c1)[C@H](CO)N(C(=O)Nc1cccc(F)c1)CC31CCN(S(=O)(=O)c2cccc(C)c2)CC1	-54
Nc1ncc(C(=O)N2CCCC(Nc3ccccc3)C2)c(-c2ccccc2)n1 (stereo not given)	11
COC1(c2ccccc2)CCN(C(=O)c2ccccc2C2CCNC2)CC1 (stereo not given)	-1
CC1CCN(CC2(NC(=O)c3cccn4nnnc34)CCCCC2)CC1	-4
CN1C[C@@H]2CCN(C(=O)NC3CCCC3)CC[C@H]2S1(=O)=O	-9
N#Cc1cccc(CN2CCc3ncc(Cn4cccn4)n3CC2)c1	4
COc1nccc(-c2c(-c3ccc(F)cc3)ncn2C2CCC(O)CC2)n1 (stereo not given)	-79*
Cc1noc(C)c1NC(=O)Nc1ccc2c(c1)C(=O)N([C@@H](C)CO)C[C@H](C)[C@@H](CN(C)S(=O)(=O)c1cccs1)OCCCC[C@@H](C)O2	337
O=C(Nc1ccc(F)cc1)c1c(O)c2cccnc2n(-c2cccc(F)c2)c1=O	60
Cc1cccnc1CC(C)NC(=O)c1ccc(NC(=O)c2ccoc2C)cc1 (stereo not given)	-7
O=S(=O)(c1ccc2c(c1)CCCC2)N1CCC2(CC1)NCCN=C2NC1CCCCC1	-30
Cc1nc2cc(-c3ccco3)nn2c(NCc2ccc(N3CCCC3=O)cc2)c1C	5
Cc1ccc(C(=O)N2CCC(C3=CCN(CCO)CC3)CC2)cc1F	-5
C[C@@H]1CN([C@H](C)CO)C(=O)c2cc(C#CC3(O)CCCC3)cnc2O[C@H]1CN(C)S(=O)(=O)c1cccc(F)c1	i
Cc1ccc(C(=O)Nc2ccc(CN3CCN(C)CC3)c(C(F)(F)F)c2)cc1C#Cc1cnc2[nH]ncc2c1	-80*
CC(C)c1cc(C2CCN(C(=O)C3=NN(C)C(=O)CC3)CC2)[nH]n1	-3
SMILES	Tgondii IFNg
N#CC1(c2ccc(NC(=O)c3cccnc3NCc3ccncc3)cc2)CCCC1	-72*
COCCN(C)C[C@@H]1CCC[C@@H]2CN(Cc3ccn[nH]3)C[C@H]21	130
O=c1[nH]c(CN(Cc2cccs2)S(=O)(=O)c2ccc(F)cc2)nc2ccccc12	-1
Cc1nc(-c2ccccc2)sc1C(=O)Oc1ccccc1N1CCOCC1	-56
CCn1cc(CC(=O)N2CCC(N3CCCCC3)CC2)c2cccnc21	-5
COc1ccc(SCC(O)CNCc2ccc(Cl)cc2)cc1 (stereo not given)	-80*
O=C(Cc1ccccn1)N1CC[C@H](O)[C@@H]1Cc1ccncc1	-50
O=C(NCc1ccncc1)C1CC12CCN(S(=O)(=O)c1ccccc1)C2 (stereo not given)	-3
COc1ccc(S(=O)(=O)N2CC3CCC2C3Oc2cccnc2)cc1 (stereo not given)	-4
Cc1ccc(-c2nc3c(s2)CN(S(=O)(=O)c2ccc(F)cc2)CC3)cc1	6
COc1ccc(-c2nc3c(s2)CN(S(=O)(=O)c2cc(C)cc(C)c2)CC3)cc1OC	-125*
COc1cc(NC(=O)C2=C(C)C(=O)OC23CCN(C(C)C)CC3)cc(OC)c1	48
CC(C)Cn1c(CN(C)Cc2ncc[nH]2)nc2ccccc21	-84*
O=c1[nH]c2ccc(S(=O)(=O)N3CCC(c4ccccc4)C3)cc2[nH]1 (stereo not given)	23
Cc1cc(C)c(S(=O)(=O)NCCCn2ccnc2)c(C)c1	-36
CC(C)Oc1ccc(-c2cnc3c(-c4ccnc5ccccc45)cnn3c2)cc1	-76*
Cc1ccc2c(n1)N(Cc1cccnc1)CCN(C(=O)c1ccc[nH]1)C2	-33
Cc1oc(-c2ccccc2Cl)nc1CN1C(=O)C(O)(c2ccccc2)c2ccccc21 (stereo not given)	-96*
CC(C)(C)[S@@](=O)N1Cc2cc(C(=O)NC3CCC3)nc(-c3cccc(Br)c3)c2[C@H]1CCO	48
CN(C)C(=O)COCC1c2c(ncn2C)CCN1Cc1nccn1C (stereo not given)	-3
Cn1nc(C2CCN(C(=O)c3ccncn3)CC2)n(Cc2ccccc2)c1=O	-42

Screens from PubChem BioAssay.
